# From the supplement of paper PMC11732987, “Enantioselective OTUD7B fragment discovery through chemoproteomics screening and high-throughput optimisation” (Communications Chemistry, 2025)
# Unmarked numbers belong to inactive results.
# Legend:
# Experiment in all cases: log2 ratio of Biotin-Ahx-Ub-VS probe labelling (fragment/DMSO); higher = less target engagement (more negative = stronger competition), active = hit call of the paper (q ≤ 0.05, log2 ratio ≤ -1)
# Conditions in all cases: compound concentration: 200 uM; treatment time: 3 h
# ALG13 = target: T1, ALG13 (UniProt Q9NP73)
# T1 sequence (whole entry): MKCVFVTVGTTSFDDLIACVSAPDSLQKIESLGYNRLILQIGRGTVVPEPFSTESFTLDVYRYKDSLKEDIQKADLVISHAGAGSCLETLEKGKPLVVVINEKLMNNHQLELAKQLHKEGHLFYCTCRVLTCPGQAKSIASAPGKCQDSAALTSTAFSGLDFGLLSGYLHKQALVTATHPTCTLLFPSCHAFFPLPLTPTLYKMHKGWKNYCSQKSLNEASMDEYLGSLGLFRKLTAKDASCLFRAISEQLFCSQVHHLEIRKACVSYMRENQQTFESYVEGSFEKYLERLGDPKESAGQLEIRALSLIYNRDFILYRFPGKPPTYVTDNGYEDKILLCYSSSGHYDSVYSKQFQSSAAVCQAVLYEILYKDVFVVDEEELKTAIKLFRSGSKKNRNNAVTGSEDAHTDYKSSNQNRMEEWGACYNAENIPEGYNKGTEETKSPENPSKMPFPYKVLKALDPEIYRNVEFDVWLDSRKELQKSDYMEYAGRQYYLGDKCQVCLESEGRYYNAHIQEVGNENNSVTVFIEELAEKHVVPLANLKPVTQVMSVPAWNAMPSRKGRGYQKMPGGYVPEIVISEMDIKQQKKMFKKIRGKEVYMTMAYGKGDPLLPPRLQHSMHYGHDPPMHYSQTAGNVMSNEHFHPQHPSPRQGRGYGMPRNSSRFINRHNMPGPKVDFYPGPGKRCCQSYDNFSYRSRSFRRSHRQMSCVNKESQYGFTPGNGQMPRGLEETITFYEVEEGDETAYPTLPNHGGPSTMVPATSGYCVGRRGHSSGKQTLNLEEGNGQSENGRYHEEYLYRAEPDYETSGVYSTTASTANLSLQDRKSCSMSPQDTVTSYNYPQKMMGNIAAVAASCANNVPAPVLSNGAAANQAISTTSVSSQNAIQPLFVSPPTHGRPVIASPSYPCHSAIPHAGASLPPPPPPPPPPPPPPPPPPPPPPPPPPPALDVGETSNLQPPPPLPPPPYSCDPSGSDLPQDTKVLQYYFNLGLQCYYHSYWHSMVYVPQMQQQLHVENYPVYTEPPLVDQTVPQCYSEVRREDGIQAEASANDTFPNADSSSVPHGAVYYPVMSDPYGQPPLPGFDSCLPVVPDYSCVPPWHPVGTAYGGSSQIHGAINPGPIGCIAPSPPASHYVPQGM
# Outline: (§1)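 HEK293T lysate in Tris/CHAPS/IGEPAL buffer with protease inhibitors (495 µg per sample) was given fragment at 200 µM or vehicle for 3 h, in triplicate. It then received Biotin-Ahx-Ub-VS at 0.5 µM final for 1 h. Labelled DUBs were NeutrAvidin-enriched, digested with LysC and trypsin, and run by diaPASEF LC-MS/MS. Values are average log2 fragment/vehicle ratios by unpaired t-test on global-median-normalised Spectronaut quantities of proteins with ≥2 unique peptides.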
# ATXN3 = ATXN3 (UniProt P54252)
# Chain of ATXN3 (P54252 whole entry): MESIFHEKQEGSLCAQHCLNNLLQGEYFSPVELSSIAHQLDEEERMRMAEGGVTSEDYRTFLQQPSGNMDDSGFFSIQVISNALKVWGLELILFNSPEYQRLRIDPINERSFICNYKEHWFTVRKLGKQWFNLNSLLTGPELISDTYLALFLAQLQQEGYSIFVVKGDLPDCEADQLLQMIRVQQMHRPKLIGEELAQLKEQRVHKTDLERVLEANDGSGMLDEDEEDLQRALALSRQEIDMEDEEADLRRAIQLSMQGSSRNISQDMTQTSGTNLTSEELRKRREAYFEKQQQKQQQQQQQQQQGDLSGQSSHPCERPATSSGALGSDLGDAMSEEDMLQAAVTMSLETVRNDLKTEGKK
# Outline: as §1
# BAP1 = target: T2, BAP1 (UniProt Q92560)
# T2 sequence (whole entry): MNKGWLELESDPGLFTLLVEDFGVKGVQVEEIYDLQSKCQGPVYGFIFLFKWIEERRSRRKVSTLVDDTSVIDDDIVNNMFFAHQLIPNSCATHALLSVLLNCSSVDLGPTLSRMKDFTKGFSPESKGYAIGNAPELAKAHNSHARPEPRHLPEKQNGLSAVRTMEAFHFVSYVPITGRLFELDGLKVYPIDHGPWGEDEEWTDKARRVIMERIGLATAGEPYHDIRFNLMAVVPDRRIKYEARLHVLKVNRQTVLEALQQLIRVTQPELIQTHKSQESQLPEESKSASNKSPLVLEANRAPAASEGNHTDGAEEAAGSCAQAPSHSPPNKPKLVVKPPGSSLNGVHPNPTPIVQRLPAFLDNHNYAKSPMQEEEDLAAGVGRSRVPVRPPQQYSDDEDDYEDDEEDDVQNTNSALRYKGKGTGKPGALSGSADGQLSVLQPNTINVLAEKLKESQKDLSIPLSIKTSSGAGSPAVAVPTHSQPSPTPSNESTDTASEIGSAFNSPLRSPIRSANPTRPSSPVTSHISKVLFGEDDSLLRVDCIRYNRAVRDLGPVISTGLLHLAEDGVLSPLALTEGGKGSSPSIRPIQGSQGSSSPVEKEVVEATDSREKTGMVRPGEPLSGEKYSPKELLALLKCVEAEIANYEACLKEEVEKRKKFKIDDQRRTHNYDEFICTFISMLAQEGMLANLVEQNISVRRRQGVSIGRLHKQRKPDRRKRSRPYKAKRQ
# Outline: as §1
# EIF3F = EIF3F (UniProt O00303)
# Chain of EIF3F (O00303 whole entry): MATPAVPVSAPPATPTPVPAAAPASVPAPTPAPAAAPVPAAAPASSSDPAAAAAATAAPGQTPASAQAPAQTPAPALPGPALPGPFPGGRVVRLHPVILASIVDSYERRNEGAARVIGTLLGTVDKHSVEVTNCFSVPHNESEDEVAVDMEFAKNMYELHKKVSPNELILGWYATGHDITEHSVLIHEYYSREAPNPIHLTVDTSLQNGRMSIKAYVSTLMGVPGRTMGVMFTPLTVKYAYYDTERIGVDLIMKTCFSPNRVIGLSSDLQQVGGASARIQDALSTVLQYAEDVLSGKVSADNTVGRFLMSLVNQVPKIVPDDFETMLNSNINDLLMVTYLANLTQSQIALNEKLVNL
# Outline: as §1
# EIF3H = EIF3H (UniProt O15372)
# Chain of EIF3H (O15372 whole entry): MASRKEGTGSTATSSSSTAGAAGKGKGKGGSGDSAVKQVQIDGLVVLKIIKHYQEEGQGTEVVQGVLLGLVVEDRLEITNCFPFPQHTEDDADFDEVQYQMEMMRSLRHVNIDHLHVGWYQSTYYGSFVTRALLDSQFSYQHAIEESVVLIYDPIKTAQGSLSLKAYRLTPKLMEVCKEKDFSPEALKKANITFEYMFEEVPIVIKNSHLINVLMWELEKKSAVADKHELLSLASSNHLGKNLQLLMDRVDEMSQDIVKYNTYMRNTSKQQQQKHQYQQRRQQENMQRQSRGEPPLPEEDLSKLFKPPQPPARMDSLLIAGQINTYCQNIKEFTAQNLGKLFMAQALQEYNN
# Outline: as §1
# FAM105A = target: T3, FAM105A (UniProt Q9NUU6)
# T3 sequence (whole entry): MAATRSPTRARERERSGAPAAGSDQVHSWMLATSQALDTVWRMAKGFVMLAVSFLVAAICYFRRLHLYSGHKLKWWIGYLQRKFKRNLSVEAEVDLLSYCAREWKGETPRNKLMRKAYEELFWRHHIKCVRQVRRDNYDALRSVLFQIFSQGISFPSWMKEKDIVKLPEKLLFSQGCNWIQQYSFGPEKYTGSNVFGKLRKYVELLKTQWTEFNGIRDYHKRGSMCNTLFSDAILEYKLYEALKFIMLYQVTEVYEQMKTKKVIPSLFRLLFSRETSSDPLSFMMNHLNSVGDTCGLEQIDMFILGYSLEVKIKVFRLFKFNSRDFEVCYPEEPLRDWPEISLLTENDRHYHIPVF
# Outline: as §1
# OTUB1 = OTUB1 (UniProt Q96FW1)
# Chain of OTUB1 (Q96FW1 whole entry): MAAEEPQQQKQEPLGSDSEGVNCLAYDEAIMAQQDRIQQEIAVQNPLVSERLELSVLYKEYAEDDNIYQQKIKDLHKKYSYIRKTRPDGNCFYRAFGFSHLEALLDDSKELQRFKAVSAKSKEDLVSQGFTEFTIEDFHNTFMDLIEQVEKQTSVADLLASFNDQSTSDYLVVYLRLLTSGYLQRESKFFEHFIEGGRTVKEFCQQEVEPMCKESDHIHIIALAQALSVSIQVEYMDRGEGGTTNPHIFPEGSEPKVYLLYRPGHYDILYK
# Outline: as §1
# OTUD4 = target: T4, OTUD4 (UniProt Q01804)
# T4 sequence (whole entry): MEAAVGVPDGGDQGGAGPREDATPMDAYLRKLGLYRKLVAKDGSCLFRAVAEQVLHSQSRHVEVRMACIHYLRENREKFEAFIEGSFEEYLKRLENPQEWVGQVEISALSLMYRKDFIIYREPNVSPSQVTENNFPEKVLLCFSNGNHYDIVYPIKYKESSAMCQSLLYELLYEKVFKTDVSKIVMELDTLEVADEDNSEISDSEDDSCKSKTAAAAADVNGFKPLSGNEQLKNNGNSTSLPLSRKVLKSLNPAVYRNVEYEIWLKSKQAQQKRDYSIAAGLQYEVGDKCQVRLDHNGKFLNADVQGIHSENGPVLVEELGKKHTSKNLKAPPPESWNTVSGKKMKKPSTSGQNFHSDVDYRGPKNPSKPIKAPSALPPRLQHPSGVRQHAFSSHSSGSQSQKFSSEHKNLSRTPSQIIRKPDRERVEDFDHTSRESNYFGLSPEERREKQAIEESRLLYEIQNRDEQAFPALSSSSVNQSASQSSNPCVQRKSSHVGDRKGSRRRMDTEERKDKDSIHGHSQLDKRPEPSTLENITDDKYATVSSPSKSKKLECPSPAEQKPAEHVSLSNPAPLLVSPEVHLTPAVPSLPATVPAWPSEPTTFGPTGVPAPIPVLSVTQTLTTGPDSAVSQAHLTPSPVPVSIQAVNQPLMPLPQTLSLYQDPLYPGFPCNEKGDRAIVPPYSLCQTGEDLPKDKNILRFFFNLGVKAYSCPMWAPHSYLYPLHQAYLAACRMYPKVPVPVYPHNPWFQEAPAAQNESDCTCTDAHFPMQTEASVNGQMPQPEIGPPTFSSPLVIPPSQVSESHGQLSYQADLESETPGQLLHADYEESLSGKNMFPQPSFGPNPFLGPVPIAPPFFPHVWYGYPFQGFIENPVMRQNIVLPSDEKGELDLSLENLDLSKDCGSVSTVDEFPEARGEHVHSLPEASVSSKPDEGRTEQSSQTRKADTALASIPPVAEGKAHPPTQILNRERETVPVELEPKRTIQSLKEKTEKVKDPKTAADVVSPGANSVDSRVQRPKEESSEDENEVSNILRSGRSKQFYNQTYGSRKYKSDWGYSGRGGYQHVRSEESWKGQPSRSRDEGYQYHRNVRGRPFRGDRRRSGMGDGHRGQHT
# Outline: as §1
# OTUD5 = target: T5, OTUD5 (UniProt Q96G74)
# T5 sequence (whole entry): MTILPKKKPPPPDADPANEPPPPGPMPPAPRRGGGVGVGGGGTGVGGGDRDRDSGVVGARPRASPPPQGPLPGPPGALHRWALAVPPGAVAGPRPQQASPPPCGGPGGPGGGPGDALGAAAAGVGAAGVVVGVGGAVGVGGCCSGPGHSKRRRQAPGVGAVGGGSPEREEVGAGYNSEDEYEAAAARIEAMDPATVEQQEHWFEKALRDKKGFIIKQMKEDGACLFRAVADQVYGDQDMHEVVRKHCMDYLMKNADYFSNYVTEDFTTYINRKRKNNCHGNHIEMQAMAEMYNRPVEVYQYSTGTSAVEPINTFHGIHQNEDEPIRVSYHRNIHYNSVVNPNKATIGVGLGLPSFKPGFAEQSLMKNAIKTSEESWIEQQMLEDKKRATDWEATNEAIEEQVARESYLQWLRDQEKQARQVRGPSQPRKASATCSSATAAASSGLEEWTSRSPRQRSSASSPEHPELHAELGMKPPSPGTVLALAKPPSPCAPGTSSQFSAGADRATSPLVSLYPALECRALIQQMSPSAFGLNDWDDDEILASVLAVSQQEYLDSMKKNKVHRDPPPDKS
# Outline: as §1
structure (smiles),measurement,setting,value
O=C(CCl)N1CCC(c2nc3ccccc3o2)CC1,log2 ratio of Biotin-Ahx-Ub-VS probe labelling,ALG13,-0.377
same,log2 ratio of Biotin-Ahx-Ub-VS probe labelling,ATXN3,-0.627
same,log2 ratio of Biotin-Ahx-Ub-VS probe labelling,BAP1,-1.64 (active)
same,log2 ratio of Biotin-Ahx-Ub-VS probe labelling,EIF3F,-0.00792
same,log2 ratio of Biotin-Ahx-Ub-VS probe labelling,EIF3H,0.264
same,log2 ratio of Biotin-Ahx-Ub-VS probe labelling,FAM105A,0.258
same,log2 ratio of Biotin-Ahx-Ub-VS probe labelling,OTUB1,0.109
same,log2 ratio of Biotin-Ahx-Ub-VS probe labelling,OTUD4,-0.417
same,log2 ratio of Biotin-Ahx-Ub-VS probe labelling,OTUD5,-0.841
